# Screening results as filed in PubChem.
# Rows were chosen to be rich in hits. Some 8.1% of all compounds tested hit in one or more screens of this group.
# Sfp inh – inhibitors of Bacillus subtilis Sfp phosphopantetheinyl transferase; AID 1490; hit rate 3.5% among 310,000; Biochemical Sfp PPTase activity, qHTS; Q9F4F7; Potency, µM, without a hit: largest response in the series, negative = inhibition, most hits filed as inhibitors;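 note: the enzyme is Sfp with the accession as filed and its product quenches rhodamine fluorescence; 0% = enzyme reaction without inhibitor and -100% = no enzyme wells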
#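 Fluorescence-quenching assay with 15 nM Sfp, 5 uM rhodamine-CoA and 12.5 uM BHQ-2-labelled ybbR peptide in pH 7.6 Hepes/MgCl2 buffer. Enzyme was pre-incubated with compound for 15 min at room temperature. Rate was taken from the 30-min fluorescence change (525/598 nm).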
# Gal4-VP16 FLuc – counter-screen for ROR gamma inhibitors: Gal4-VP16 reporter | Drosophila S2 Gal4-VP16 UAS-luciferase, luminescence, 20 h | hit rate 3.5% among 310,000 | Potency, µM (series often up to 53.6 µM), inactives show top-dose activity, negative = inhibition, hits mostly inhibitors | AID 2546;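 note: Gal4-VP16 expression switched on by copper sulfate through the metallothionein promoter; % is set by controls: 0 for no effect and ±100 for the full control effect; nearly all actives have a fitted effect of over 50% in size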
# ClpP mod – qHTS Assay for Activators of ClpP. ATP-dependent Clp protease proteolytic subunit (Bacillus subtilis (strain 168)), P80244. purified B. subtilis ClpP, FRET peptide cleavage, 20 min. Potency, µM (highest dose often 57.5 µM), for the others: top-dose activity change, negative = active. hit rate 1.9% among 340,000. AID 651965, 2013; active = well fitted falling curve with a large enough effect; inconclusive = small, poorly fitted or top-dose-only effect; inactive = no such curve, though single readings can be large or run the other way; note: the source files actives as falling curves though it sought activators and does not explain the sign; nearly all actives have a fitted effect of over 65% in size
# Target sequence (P80244 whole entry, looked up): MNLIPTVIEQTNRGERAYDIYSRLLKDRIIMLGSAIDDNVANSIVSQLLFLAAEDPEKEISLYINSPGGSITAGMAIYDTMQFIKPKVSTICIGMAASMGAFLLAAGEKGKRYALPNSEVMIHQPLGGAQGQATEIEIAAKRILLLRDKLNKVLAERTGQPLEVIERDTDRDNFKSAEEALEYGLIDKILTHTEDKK
#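 ClpP 10 microg/mL final, pH 8 Tris/KCl buffer with BSA, glycerol, Tween-20; compound pinned in; FRET-FV substrate; RT 20 min; Ex320/Em430; ΔFRET vs ADEP 5.8 microM, DMSO, no enzyme.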
# RORg inh – blocks mouse ROR gamma transcriptional activity | hit rate 5.4% among 310,000 | Drosophila S2 Gal4-RORgamma UAS-luciferase reporter, 20 h | P51450 | Potency, µM (doses to about 53.6 µM), for the others: top-dose activity change, negative = inhibition, usual class: inhibitors; note: % is set by controls: 0 for no effect and ±100 for the full control effect; nearly all actives have a fitted effect of over 60% in size
# Target sequence (P51450 whole entry, looked up, the tested form may be a part): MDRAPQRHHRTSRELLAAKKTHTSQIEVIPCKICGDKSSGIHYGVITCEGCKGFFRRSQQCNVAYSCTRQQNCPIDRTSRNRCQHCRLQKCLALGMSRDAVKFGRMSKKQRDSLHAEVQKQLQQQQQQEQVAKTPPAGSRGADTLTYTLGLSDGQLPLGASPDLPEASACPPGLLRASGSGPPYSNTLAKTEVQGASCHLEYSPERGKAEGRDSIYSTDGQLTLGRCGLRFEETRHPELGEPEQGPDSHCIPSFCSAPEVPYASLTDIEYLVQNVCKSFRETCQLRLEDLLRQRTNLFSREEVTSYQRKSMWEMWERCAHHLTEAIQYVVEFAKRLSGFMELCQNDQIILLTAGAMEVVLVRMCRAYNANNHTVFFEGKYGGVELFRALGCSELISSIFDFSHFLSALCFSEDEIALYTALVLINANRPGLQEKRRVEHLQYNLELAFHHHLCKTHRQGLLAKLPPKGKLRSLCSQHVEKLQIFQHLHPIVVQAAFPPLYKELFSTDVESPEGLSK
#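 ROR gamma transcriptional activity was tracked as Gal4-UAS luciferase output in stably transfected Drosophila Schneider cells, with compound added 1 hr before 700 uM copper sulfate induction and a 20 hr ambient-temperature incubation.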
# Epigenetic derep – epigenetic control regulation, reporter derepression. murine LDR cells, GFP reporter derepression, 30 h. Potency, µM (top dose mostly 53.9 µM), for inactives: at the highest dose GFP activation, hits mostly activators. hit rate 0.2% among 280,000. AID 1865; note: % of control where 0% means no effect; nearly all actives have a fitted effect of over 60% in size
#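 Reporter derepression read as number of fluorescent GFP-positive objects, 20-120 um in size, counted by laser-scanning cytometer. Mouse LDR line with an epigenetically silenced CMV-GFP locus; compound incubation 30 h, 37 C.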
# PINK1 expr mod – changes PINK1 expression. PINK1 immunofluorescence, high-content cytometry, 24 h. Potency, µM (highest dose often 76.6 µM), without a hit: at the top dose activation (PINK1 increase), most hits filed as activators. hit rate 0.2% among 410,000. AID 624263; active = well fitted activation curve with a large enough effect; inconclusive = small, poorly fitted or top-dose-only effect; cell line not stated here; note: % of control where 0% means no effect; nearly all actives have a fitted effect of over 65% in size
#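 Decision-based qHTS: stable cells, 24 h exposure to five compound concentrations, CCCP as control. Fixed cells stained for PINK1 plus nuclear, mitochondrial and cell markers, cytometer read.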
# * = called active by the depositor; u = inconclusive; x = not tested or not shown; ! = not confirmed by another sample; [ ] = remark or other dose. Unless noted, calls come from the whole dose curve; as a rule, active = well fitted curve in the direction sought with a large enough effect; inconclusive = small, poorly fitted or top-dose-only effect, or another doubt; inactive = no such curve, though single readings can be large; an effect the other way counts as inactive or inconclusive. Potency is the fitted concentration of half-maximal effect.
SMILES,Sfp inh,Gal4-VP16 FLuc,ClpP mod,RORg inh,Epigenetic derep,PINK1 expr mod
COc1cc(OC)c(NC(=O)C(c2ccccc2)N2Cc3ccccc3C2=O)cc1Cl (stereo unspecified),x,x,0%,x,1%,u
C=C(C)CSc1cc(C)nc2c(-c3ccccc3)c(C)nn12,-15%,u,-4%,11µM*,0%,0%
CC(C)CCN(C(=S)Nc1cccc(F)c1)C(C)c1cccs1 (stereo unspecified),-1%,u,2%,20µM*,u,0%
CCOC(=O)/C=C1\CN(Cc2ccc(OC)cc2)S(=O)(=O)c2ccc(C(F)(F)F)cc21,x,x,-1%,x,x,x
Clc1ccc(CSc2nnc(-c3ccncc3)o2)cc1,3%,1%,-3%,-7%,2%,x
Cc1ccc(CNC(=O)Cn2cc(S(=O)(=O)Cc3ccccc3Cl)c3ccccc32)cc1,x,x,-3%,x,5%,7%
CC1(C)CC[C@]2(C(=O)O)CC[C@]3(C)C(=CCC4[C@@]5(C)CC[C@H](O)C(C)(C)C5CC[C@]43C)C2C1 (stereo partly specified),20%,2%,1%,6.3µM*,1%,1%
O=C(COC(=O)c1ccccc1Oc1ccccc1)Nc1ccc(Br)cc1,x,x,1%,x,x,1%
COc1cc(/C=N/Nc2nc(Nc3ccccc3)nc(-n3nc(C)cc3C)n2)cc(OC)c1OC,0%,6.3µM*,x,5µM*,-1%,-3%
COc1ccc(C2=NOC(C(=O)NCc3ccc(F)cc3)C2)cc1OC (stereo unspecified),10%,6%,-1%,16%,-6%,2.8µM*
CCCN1C(=O)C2(c3ccccc31)c1c(oc3cc(C)c(C)cc3c1=O)C(=O)N2CCCOC (stereo unspecified),x,x,-3%,x,5%,-1%
Cc1cnc(-n2ncc(C(=O)NCc3ccncc3)c2C(C)C)nc1-c1ccc(F)cc1,x,x,x,x,x,-1%
O=C(Nc1sc2c(c1C(=O)NCc1cccnc1)CCCC2)c1cc(=O)c2ccccc2o1,x,x,-1%,x,u,0%
O=c1c(NCc2cccs2)nccn1-c1ccc(F)cc1,x,x,-4%,x,-1%,1%
S=C1N(c2ccccc2)CN(C2CCCCC2)CN1c1ccccc1,2%,20µM*,1%,11µM*,-1%,2%
Cc1ccc(CNC(=O)C2CCN(c3ncnc4c3nc3n4CCCCC3)CC2)cc1,x,x,1%,x,-1%,u
O=C(N/N=C/c1ccc(O)cc1)NC12CC3CC(CC(C3)C1)C2,8%,-8%,-2%,4%,x,-1%
CCOC(=O)c1c(C)[nH]c(C(=O)OC(C(=O)N(C)C)c2ccccc2)c1C (stereo unspecified),x,x,-1%,x,x,-1%
Cc1ccc(Nc2sc(C(=O)c3ccccc3)c(N)c2S(=O)(=O)c2ccccc2)cc1Cl,x,x,-5%,x,6%,0%
COc1cc(NC(=O)C/C(C)=N/NC(=O)c2ccccn2)c(OC)cc1Cl,-6%,16%,-6%,-26%,x,1%
O=C1CCCC2=C1C(c1ccc(O)c(O)c1)Nc1ccc3ccccc3c12 (stereo unspecified),x,x,x,x,x,7%
CC(=O)Oc1cccc(N2C(=O)C3C4C=CC(C4=C(C)C)C3C2=O)c1 (stereo unspecified),56µM*,-15%,0%,u,4%,-2%
Cc1cccc(NC(=S)N2CCN(c3ccccc3)CC2)c1,13%,u,x,10µM*,0%,-1%
Brc1cccc(OCCn2ccnc2)c1,56µM*,3%,-1%,-17%,-1%,0%
O=C(N/N=C/c1ccccc1)c1[nH]c2ccc(Br)cc2c1-c1ccccc1,-4%,u,22µM*,u,1%,15%
SMILES,Sfp inh,Gal4-VP16 FLuc,ClpP mod,RORg inh,Epigenetic derep,PINK1 expr mod
COc1ccc(C(=O)NCC(c2ccc(N(C)C)cc2)N2CCCC2)c(OC)c1 (stereo unspecified),x,x,-3%,x,-3%,1%
Cc1ccc(-c2nc3cc(NC(=O)c4cc(Br)ccc4Cl)ccc3o2)cc1,x,x,u,x,2%,11%
O=C(/C=C/c1ccco1)NC(=S)Nc1ccc(Cl)cn1,-20%,u,-3%,8.9µM*,1%,6%
COc1ccc(OC)c(Nc2ncnc3c2nc2n3CCCC2)c1,x,x,-2%,x,0%,0%
Cc1cc(C)nc(N/N=C/c2cccc([N+](=O)[O-])c2)n1,-9%,4%,x,4%,1%,1%
CC1CCN(S(=O)(=O)c2ccc3c(c2)c(=O)c(C(=O)NC(C)c2ccccc2)cn3C)CC1 (stereo unspecified),x,x,-1%,x,3%,4%
COc1cc(OC)cc(C(=O)NCc2n[nH]c(=S)n2-c2ccccc2)c1,89µM*,3%,2%,26%,-1%,0%[38.3 µM]
CCn1c(-c2ccc(-c3ccccc3)cc2)c[nH]c1=S,9%,1.6µM*,u,1.8µM*,-4%,-2%
Cc1cc(Cl)ccc1NC(=S)NCc1cccs1,13%,8.9µM*,0%,4µM*,-1%,-2%
COc1ccccc1-c1nc(-c2ccccc2)nc(N2CCN(C)CC2)c1C#N,-7%,-19%,x,14µM*,-1%,-2%
COc1cc(C(=O)Nc2ccc3c(c2)Cc2ccccc2-3)cc(OC)c1OC,-6%,-21%,-12%,-7%,2%,10%
S=C(NCCc1ccccn1)Nc1ccccc1,15%,u,2%,20µM*,1%,3%
CN1/C(=C/C=N/n2cnnc2)C(C)(C)c2ccccc21,-13%,18µM*,-15%,23%,0%,x
O=C1C(Nc2ccc(O)cc2)=C/C(=N/S(=O)(=O)c2cccs2)c2ccccc21,-4%,13µM*,x,11µM*,-3%,-2%
COc1ccccc1C(=O)Nc1nnc(-c2ccc(F)cc2)o1,-9%,11µM*,-4%,7.9µM*,-5%,0%
NC(=O)N/N=C/c1ccc(N2CCOCC2)s1,79µM*,1%,-8%,40%,1%,-1%
COc1ccccc1NC(=O)COc1ccc(/C=N/NC(=O)CSCc2ccc(Cl)cc2)cc1,40µM*,-11%,-12%,0%,1%,u
Cc1ccc(/C=C2\SC(=S)N(/N=C/c3cc([N+](=O)[O-])ccc3O)C2=O)o1,25µM*,-16%,1%,u,-2%,-4%
CN(C)c1ccc(C(=S)N2CCCCC2)cc1Br,3%,-8%,x,10µM*,-1%,3%
CC(=O)OC[C@H]1O[C@@H](Sc2cccc3cccnc23)[C@H](OC(C)=O)[C@@H](OC(C)=O)[C@@H]1OC(C)=O,4%,-2%,14µM*,0%,-2%,0%
CCc1ccc(CNC(=O)c2cnc3sc4cc(OC)ccc4n3c2=O)cc1,x,x,-7%,x,1%,-1%
CCOc1ccc(C(CCc2ccccc2)NC(=O)c2ccccc2OC)cc1OCC (stereo unspecified),11%,u,-2%,7.9µM*,3%,6%[38.3 µM]
